For 40 compounds, growth results are on record in PubChem BioAssay (NCI).

This is part of a sample that, as a whole, favours compounds with a hit. Of some 83,000 tested, about 20% had one in any assay.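 Single-concentration screen, 48 h exposure, 96-well plates. Endpoint: percent growth. Below 10 = active.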 Unmarked numbers belong to inactive results. The source made the active and inactive calls.

This assay relates to SN12C renal. Description: NCI-60 one-dose screen, 48 h (100 = growth as untreated, 0 = no growth, -100 = all killed). To be noted: 10 µM. As to the method: Growth inhibition of the SN12C human tumor cell line is measured as a screen for anti-cancer activity. Cells are grown in 96 well plates and exposed to the test compound for 48 hours. Compounds are tested at a single concentration, which is 10^-5 M for most compounds. The reported endpoint is percent growth (GI% or GIPRCNT), where numbers from 0 - 100% represent growth inhibition, and numbers from -100% - 0 represent cell death. For example, a value of 40 represents 60% growth inhibition. A value of 0 means no net growth occurred over the course of the experiment. A value of -40 indicates 40% of cells at the beginning of the experiment died by the end of the experiment. A value of -100 means all cells are dead at the end of the experiment.
NCI-60 Human Tumor Cell Lines Screen was performed using the standard one-dose NCI protocol, which is described in more detail at https://dtp.cancer.gov/discovery_development/nci-60/default.htm.
Compounds with GIPRCNT values below 10 were considered active. Activity score was based on GIPRCNT using the following formula: […]
Score is 0 for GIPRCNT values of 100 or above, 50 for GIPRCNT values of 0, and 100 for GIPRCNT values of -100.
On to `CCOc1ccc(/C=N/NC(=O)Cn2nc(Cc3ccccc3)c3onc(C)c3c2=O)cc1`, for which the growth was 8.3% (active).

Consider `Cc1ccc([N+](=O)[O-])c(C(=O)Nc2ccc(-c3ccc4c(c3)NC(=O)/C4=C\c3ccc[nH]3)cc2)c1`, for which the growth is 60.1%.

For the compound `O=C(c1ccccc1)n1ccc(-c2cc3cc(Br)ccc3oc2=O)n1`, the growth was 27.4%.

`O=C(Cc1ccc2c(c1)CN(C1CCC(=O)NC1=O)C2=O)NCc1cccc2ccccc12` (stereo not given): the growth was -7.92% (active).

Consider `CN1CCN(c2ccc(Nc3nc(N4CCN(S(=O)(=O)c5ccc(Cl)cc5)CC4)c4sccc4n3)cc2)CC1`, for which the growth is 91.9%.

Take `CCCn1c(O)c(N=Nc2nc(-c3cc4ccccc4oc3=O)cs2)c2cc(Br)ccc21`: the growth was 95.2%.

On to `C=C[C@H]1[C@H](O[C@@H]2OC(CO)[C@@H](O)[C@H](O)C2OC(=O)c2c(O)cc(O)cc2-c2cccc(O)c2)OC=C2C(=O)OCC[C@H]21` (stereo not given in full), for which the growth is 102%.

As for `COc1ccc(C2N(c3ccc(Br)cc3)N=C(C(C)=O)N2[C@H]2[C@H](OC(C)=O)O[C@H](COC(C)=O)[C@@H](OC(C)=O)[C@@H]2OC(C)=O)cc1` (stereo not given in full), the growth was 79.7%.

Regarding `Nc1nnc(-c2c[nH]c3ncccc23)c(-c2c[nH]c3ccc(Br)cc23)n1`, the growth was 45.2%.

Regarding `CN1CCN(c2ccc(C(=O)/C=C/c3cc(Br)ccc3F)cc2)CC1`, the growth is 38.2%.

For the compound `O=C1CCC(N2Cc3c(C#CCCCNC(=O)c4ccc(NC(=O)[C@@H]5NC6(CCCCC6)[C@@]6(C(=O)Nc7cc(Cl)ccc76)[C@H]5c5cccc(Cl)c5F)cc4)cccc3C2=O)C(=O)N1` (stereo not given in full), the growth is 74.3%.

For `O=C(NCCCCC(c1ccc(F)cc1)c1ccc(F)cc1)NCCCc1cccnc1`, the growth is 23.9%.

Take `O=C(CNc1nc(-c2ccccc2)cs1)Nc1ccccc1`: the growth is -47.3% (active).

`O=C(N/N=C/c1ccc(-c2cccc([N+](=O)[O-])c2)o1)c1[nH]c2ccc(Br)cc2c1-c1ccccc1`: the growth is 3.81% (active).

Consider `Clc1cccc(N/N=C/c2c[nH]c3ccccc23)n1`, for which the growth was 16.8%.

Regarding `CONC[C@]1(C)C=C2C(=O)[C@](C)(O)C3(CC3)C(C)=C2[C@H]1O`, the growth is -6.45% (active).

Regarding `Cc1ccc(-c2nc(Nc3ccc(S(N)(=O)=O)cc3)c3ccccc3n2)cc1`, the growth was 68.7%.

Regarding `COC1CC(Cn2cc(COc3ccc4ccc(=O)oc4c3)nn2)C(OCc2ccccc2)C(OCc2ccccc2)C1OCc1ccccc1` (stereo not given), the growth is 106%.

On to `COc1cc2c3c(n(CCCn4ccnc4)c(=O)c2cc1OC)-c1nc2c(cc1C3=O)OCO2`, for which the growth is 19.7%.

On to `O=c1oc2ccc(-c3ccc(F)cc3F)cc2c(=O)n1-c1ccc(F)cc1`, for which the growth was -13.3% (active).

As for `O=C(Nc1ccc(F)c(Cl)c1)c1cc(-c2ccc(F)cc2F)ccc1O`, the growth is -17.3% (active).

In the case of `Cc1ccc(C(C)C)cc1NC(=O)c1ccccc1O`, the growth is 37.8%.

With `Cc1cc2nc3c4ccccc4n(CCO)c3nc2cc1C`, the growth was 43.5%.

Consider `COc1ccc(N(C)c2cc(C#N)nc3ccccc23)cc1/C=C/C(=O)NO`, for which the growth is -51.4% (active).

Regarding `O=C1Nc2ccc(Cl)cc2/C1=C/c1ccc(OCc2ccccn2)cc1`, the growth was 44.5%.

`COc1ccc2[nH]c(=O)c(CSc3nccc(-c4ccc(Cl)cc4)n3)cc2c1`: the growth was 34.4%.

For the compound `COc1nccnc1NS(=O)(=O)c1ccc(NC2=C(Cl)C(=O)c3nc(C)ccc3C2=O)cc1`, the growth is 99.1%.

As to `O=C(N/N=C/c1ccc(B(O)O)o1)c1[nH]c2ccc(Br)cc2c1-c1ccccc1`, the growth was 31.2%.

With `C=C1CCC2C3(C)COC(c4ccccc4F)OC3CCC2(C)C1C/C=C1/C(=O)OCC1O` (stereo not given), the growth is -40.9% (active).

On to `CC(C)C1=C[C@@]23CC[C@@H]4[C@](C)(CCC[C@]4(C)C(=O)NCc4ccccc4)[C@H]2C[C@@H]1[C@H]1C(=O)CCC(=O)[C@H]13`, for which the growth is 83.4%.

Take `COc1ccccc1[C@H]1C(C(=O)c2ccc(Cl)cc2)C2(N[C@@H]1c1ccccc1)C(=O)Nc1ccc(Cl)cc12` (stereo not given in full): the growth is -66.3% (active).

`CN(C)c1cccc2c(S(=O)(=O)Nc3cccc(-c4csc(NC(=O)CCCCCN5CCN(c6cc7c(cc6F)C(=O)N(C6CCC(=O)NC6=O)C7=O)CC5)n4)c3)cccc12` (stereo not given): the growth was 85.8%.

Regarding `CCCCCCCCCCCCCCCCCCCC(=O)NCCc1c[nH]c2ccc(OC(=O)CCCC(=O)OCCOOCCOOCCOOCCOOCCOOCCOOCCOOCCOOCCOOCCOOCCOOCCOC)cc12`, the growth is 17.4%.

Turning to `O=C1Nc2ccc(Cl)cc2/C1=C/c1cccc(OCc2ccccn2)c1`, the growth is -50.6% (active).

Turning to `N#Cc1c(NC(=O)c2ccc(C(F)(F)F)cc2)sc2c1CCC(=O)C2`, the growth was -31.9% (active).

Consider `COc1cc(NC(=O)c2cc(-c3ccc(F)cc3F)ccc2O)cc(OC)c1OC`, for which the growth is 18.6%.

With `CCN1CCN(c2ccc(NC(=O)Nc3ccc(-c4cc(C(=O)NC(C)C)c5ncccc5n4)cc3)cc2C(F)(F)F)CC1`, the growth was -94.3% (active).

Consider `O=C1CCC(N2Cc3cc(CC(=O)Nc4ccc(N5CCCCC5)cc4)ccc3C2=O)C(=O)N1` (stereo not given), for which the growth was 46.7%.

Consider `Cc1ccc(/C(N)=N/c2sc(-c3ccccc3)nc2-c2ccccc2)cc1`, for which the growth was 77.8%.

For `O=C(O)CCCCCCCCCCN1C(=O)/C(=C/c2cnc(-c3ccccc3)s2)SC1=S`, the growth is 30.1%.
